# Test results taken from publication PMC7862700, “An all-to-all approach to the identification of sequence-specific readers for epigenetic DNA modifications on cytosine”.
# Assays:
# Test in all cases: DAPPL (digital affinity profiling via proximity ligation, sequencing); 10 mM Tris-HCl pH 7.5, 50 mM NaCl, 1 mM DTT, 4% glycerol, room temperature, 30 min; GST-TFs on glutathione beads, 16-mer random dsDNA library, 0.1% formaldehyde crosslink after washing; high values mean tight binding
# [1] = biological target: T1, FEV (Homo sapiens, UniProt Q99581 1-238); details: protein: recombinant; tags: N-terminal GST; dsDNA, one strand shown
# T1 sequence: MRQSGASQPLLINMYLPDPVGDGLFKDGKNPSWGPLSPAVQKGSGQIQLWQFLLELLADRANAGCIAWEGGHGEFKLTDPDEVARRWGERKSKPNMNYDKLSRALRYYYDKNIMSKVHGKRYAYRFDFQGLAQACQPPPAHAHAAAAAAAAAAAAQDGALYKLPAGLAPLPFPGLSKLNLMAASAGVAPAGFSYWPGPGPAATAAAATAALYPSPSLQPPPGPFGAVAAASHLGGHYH
# How it was run: (§1)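 The binding signal reported is, for every hexamer, its read frequency for a factor over its read frequency for the tag-only sample. Reads came from pools of yeast-expressed, GST-fused human transcription factors on glutathione beads, barcoded with DNA and mixed with that sample, which were incubated with 200 nmole of a random double-stranded 16-mer DNA library in Tris/NaCl/DTT/glycerol buffer at room temperature for 30 min. After washing, the pools were crosslinked with 0.1% formaldehyde, proximity-ligated with BsaI/T4 ligase for 1 h at 37 °C, PCR-amplified and sequenced on an Illumina NextSeq500.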
# [2] = biological target: ETV5 (Homo sapiens, UniProt P41161 1-510); details: protein: recombinant; tags: N-terminal GST; dsDNA, one strand shown
# How it was run: as §1
# [3] = biological target: HSF1 (Homo sapiens, UniProt Q00613 1-529); details: protein: recombinant; tags: N-terminal GST; chain copies: 3; dsDNA, one strand shown
# How it was run: as §1
# [4] = biological target: T2, SPIC (Homo sapiens, UniProt Q8N5J4 1-248); details: protein: recombinant; tags: N-terminal GST; dsDNA, one strand shown
# T2 sequence: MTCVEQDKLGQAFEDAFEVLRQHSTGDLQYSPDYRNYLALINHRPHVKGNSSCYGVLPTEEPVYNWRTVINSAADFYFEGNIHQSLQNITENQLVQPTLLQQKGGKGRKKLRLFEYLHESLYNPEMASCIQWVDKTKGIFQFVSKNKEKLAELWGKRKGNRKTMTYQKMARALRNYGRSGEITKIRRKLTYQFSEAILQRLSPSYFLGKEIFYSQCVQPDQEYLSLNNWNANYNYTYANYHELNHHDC
# How it was run: as §1
# [5] = biological target: ELF4 (Homo sapiens, UniProt Q99607 1-663); details: protein: recombinant; tags: N-terminal GST; dsDNA, one strand shown
# How it was run: as §1
# [6] = biological target: T3, ELK4 (Homo sapiens, UniProt P28324-2 1-405); details: protein: recombinant; tags: N-terminal GST; dsDNA, one strand shown
# T3 sequence: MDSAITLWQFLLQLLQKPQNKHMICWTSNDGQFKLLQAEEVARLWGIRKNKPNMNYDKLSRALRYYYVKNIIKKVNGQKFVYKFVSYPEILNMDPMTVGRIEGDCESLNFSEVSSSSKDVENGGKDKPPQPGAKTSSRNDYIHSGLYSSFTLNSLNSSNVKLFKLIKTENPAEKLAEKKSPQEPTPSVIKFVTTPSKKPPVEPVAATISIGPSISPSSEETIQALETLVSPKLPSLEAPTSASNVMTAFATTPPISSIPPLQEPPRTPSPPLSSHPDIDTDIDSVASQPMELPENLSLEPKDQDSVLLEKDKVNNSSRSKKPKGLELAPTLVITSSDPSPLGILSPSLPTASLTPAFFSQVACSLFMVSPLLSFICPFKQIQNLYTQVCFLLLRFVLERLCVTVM
# How it was run: as §1
# [7] = biological target: T4, ETV2 (Homo sapiens, UniProt O00321 1-342); details: protein: recombinant; tags: N-terminal GST; dsDNA, one strand shown
# T4 sequence: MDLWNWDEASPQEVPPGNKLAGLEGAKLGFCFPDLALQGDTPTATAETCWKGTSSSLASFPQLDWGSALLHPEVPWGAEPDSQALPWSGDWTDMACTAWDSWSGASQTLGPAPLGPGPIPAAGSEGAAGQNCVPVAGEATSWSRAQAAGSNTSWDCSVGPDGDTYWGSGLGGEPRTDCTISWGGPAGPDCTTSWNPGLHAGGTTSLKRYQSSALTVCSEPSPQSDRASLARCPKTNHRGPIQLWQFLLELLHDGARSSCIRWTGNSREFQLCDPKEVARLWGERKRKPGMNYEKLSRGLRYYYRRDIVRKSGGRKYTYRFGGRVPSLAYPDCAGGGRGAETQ
# How it was run: as §1
# [8] = biological target: T5, ELF3 (Homo sapiens, UniProt P78545 1-371); details: protein: recombinant; tags: N-terminal GST; dsDNA, one strand shown
# T5 sequence: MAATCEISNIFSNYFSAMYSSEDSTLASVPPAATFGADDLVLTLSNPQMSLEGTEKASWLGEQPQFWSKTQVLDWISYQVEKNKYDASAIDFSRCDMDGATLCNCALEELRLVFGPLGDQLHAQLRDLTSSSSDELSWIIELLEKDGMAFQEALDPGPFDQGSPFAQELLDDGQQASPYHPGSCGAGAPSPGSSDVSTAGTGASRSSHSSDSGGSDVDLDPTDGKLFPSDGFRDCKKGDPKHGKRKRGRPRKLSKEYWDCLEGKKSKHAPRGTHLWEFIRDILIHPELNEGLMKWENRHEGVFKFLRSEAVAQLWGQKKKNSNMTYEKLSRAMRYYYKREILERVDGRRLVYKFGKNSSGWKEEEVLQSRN
# How it was run: as §1
# [9] = biological target: CRX (Homo sapiens, UniProt O43186 1-299); details: protein: recombinant; tags: N-terminal GST; dsDNA, one strand shown
# How it was run: as §1
# [10] = biological target: ETV1 (Homo sapiens, UniProt P50549 1-477); details: protein: recombinant; tags: N-terminal GST; dsDNA, one strand shown
# How it was run: as §1
# [11] = biological target: T6, ERF (Homo sapiens, UniProt P50548 1-548); details: protein: recombinant; tags: N-terminal GST; dsDNA, one strand shown
# T6 sequence: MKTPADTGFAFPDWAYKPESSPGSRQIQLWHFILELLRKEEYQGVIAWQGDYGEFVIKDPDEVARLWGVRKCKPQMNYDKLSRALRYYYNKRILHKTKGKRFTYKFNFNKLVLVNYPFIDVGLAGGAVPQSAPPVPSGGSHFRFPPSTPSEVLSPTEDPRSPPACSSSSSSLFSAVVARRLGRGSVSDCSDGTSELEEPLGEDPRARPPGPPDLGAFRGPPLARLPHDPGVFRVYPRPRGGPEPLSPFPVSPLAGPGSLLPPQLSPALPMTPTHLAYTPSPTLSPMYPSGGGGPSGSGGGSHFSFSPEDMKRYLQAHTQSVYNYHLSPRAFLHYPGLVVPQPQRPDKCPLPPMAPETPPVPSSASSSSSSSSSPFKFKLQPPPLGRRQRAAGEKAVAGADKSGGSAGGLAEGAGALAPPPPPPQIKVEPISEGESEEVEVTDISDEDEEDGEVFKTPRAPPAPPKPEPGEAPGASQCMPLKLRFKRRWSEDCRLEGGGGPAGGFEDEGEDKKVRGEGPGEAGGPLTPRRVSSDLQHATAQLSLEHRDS
# How it was run: as §1
# [12] = biological target: T7, ETV3L (Homo sapiens, UniProt Q6ZN32 1-361); details: protein: recombinant; tags: N-terminal GST; dsDNA, one strand shown
# T7 sequence: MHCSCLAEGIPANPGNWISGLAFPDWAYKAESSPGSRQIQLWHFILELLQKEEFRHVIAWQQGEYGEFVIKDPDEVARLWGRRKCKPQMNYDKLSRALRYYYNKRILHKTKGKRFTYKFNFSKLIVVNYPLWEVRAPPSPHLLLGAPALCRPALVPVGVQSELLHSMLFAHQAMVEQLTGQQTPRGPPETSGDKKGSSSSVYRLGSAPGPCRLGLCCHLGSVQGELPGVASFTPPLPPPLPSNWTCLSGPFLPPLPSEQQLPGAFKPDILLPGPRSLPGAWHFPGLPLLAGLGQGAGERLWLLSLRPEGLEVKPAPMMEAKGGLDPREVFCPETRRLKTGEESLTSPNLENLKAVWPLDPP
# How it was run: as §1
# [13] = biological target: T8, ETS2 (Homo sapiens, UniProt P15036 1-469); details: protein: recombinant; tags: N-terminal GST; dsDNA, one strand shown
# T8 sequence: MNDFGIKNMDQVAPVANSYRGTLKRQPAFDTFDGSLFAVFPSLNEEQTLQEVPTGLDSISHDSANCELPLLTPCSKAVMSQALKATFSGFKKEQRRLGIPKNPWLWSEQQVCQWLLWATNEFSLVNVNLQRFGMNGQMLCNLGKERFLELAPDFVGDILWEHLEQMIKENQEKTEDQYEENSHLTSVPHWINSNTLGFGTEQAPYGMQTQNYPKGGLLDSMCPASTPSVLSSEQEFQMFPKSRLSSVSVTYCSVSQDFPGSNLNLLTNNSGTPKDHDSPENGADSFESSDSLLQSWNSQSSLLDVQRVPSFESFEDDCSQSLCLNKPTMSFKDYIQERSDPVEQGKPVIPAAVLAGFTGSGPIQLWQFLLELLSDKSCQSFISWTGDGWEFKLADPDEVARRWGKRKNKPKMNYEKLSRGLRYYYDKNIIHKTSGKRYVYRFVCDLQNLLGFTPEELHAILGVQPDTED
# How it was run: as §1
# [14] = biological target: T9, SPDEF (Homo sapiens, UniProt O95238 1-335); details: protein: recombinant; tags: N-terminal GST; dsDNA, one strand shown
# T9 sequence: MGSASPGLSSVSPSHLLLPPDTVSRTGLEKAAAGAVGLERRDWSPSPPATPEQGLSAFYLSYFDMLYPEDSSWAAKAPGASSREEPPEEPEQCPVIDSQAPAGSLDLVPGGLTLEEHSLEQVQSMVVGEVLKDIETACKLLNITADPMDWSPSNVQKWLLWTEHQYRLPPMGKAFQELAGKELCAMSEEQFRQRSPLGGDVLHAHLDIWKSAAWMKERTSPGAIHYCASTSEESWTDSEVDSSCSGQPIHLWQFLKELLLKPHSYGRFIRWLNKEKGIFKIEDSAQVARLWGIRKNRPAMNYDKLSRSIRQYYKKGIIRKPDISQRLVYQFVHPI
# How it was run: as §1
# [15] = biological target: T10, ETV7 (Homo sapiens, UniProt Q9Y603 1-341); details: protein: recombinant; tags: N-terminal GST; dsDNA, one strand shown
# T10 sequence: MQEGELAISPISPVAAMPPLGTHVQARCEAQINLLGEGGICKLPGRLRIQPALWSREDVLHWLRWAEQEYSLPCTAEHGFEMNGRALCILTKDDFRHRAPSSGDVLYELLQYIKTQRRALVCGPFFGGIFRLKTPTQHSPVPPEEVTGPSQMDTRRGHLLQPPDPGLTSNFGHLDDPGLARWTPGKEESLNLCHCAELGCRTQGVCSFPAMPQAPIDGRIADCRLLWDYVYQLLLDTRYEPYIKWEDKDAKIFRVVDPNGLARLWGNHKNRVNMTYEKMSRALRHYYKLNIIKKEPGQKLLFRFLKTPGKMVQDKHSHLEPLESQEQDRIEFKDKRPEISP
# How it was run: as §1
# [16] = biological target: T11, ELF5 (Homo sapiens, UniProt Q9UKW6-2 1-255); details: protein: recombinant; tags: N-terminal GST; dsDNA, one strand shown
# T11 sequence: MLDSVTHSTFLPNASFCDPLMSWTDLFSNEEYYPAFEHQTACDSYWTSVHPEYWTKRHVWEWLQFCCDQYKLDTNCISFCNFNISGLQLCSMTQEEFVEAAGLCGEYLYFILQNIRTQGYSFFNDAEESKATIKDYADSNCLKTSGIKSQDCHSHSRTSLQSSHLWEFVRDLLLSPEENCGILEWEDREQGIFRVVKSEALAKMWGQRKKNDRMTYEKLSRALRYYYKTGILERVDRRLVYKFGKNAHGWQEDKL
# How it was run: as §1
# [17] = biological target: T12, ETV3 (Homo sapiens, UniProt P41162-2 1-143); details: protein: recombinant; tags: N-terminal GST; dsDNA, one strand shown
# T12 sequence: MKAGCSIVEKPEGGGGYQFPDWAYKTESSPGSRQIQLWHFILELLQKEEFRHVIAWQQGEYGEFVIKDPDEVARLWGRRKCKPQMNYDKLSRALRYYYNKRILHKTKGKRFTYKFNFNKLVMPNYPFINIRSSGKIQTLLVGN
# How it was run: as §1
# [18] = biological target: ETV6 (Homo sapiens, UniProt P41212 1-452); details: protein: recombinant; tags: N-terminal GST; dsDNA, one strand shown
# How it was run: as §1
# Chain of ELF4 (Q99607 whole entry): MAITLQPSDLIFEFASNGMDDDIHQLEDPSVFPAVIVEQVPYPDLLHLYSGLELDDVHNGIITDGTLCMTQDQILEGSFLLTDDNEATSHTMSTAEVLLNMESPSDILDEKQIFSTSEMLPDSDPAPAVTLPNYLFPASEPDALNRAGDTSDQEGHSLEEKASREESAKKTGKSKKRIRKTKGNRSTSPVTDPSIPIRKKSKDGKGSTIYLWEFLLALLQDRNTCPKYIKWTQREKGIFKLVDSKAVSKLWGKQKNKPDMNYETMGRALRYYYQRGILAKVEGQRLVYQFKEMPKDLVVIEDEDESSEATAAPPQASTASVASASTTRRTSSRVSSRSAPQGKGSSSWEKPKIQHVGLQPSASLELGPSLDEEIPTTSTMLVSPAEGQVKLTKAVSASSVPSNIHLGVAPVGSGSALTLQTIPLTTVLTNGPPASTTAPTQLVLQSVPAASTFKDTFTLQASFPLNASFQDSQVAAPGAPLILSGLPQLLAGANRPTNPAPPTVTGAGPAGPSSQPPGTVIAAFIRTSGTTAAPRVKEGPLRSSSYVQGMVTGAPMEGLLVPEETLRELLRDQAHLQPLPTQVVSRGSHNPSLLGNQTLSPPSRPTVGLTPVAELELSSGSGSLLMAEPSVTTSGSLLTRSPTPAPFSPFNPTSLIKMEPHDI
# Chain of ETV6 (P41212 whole entry): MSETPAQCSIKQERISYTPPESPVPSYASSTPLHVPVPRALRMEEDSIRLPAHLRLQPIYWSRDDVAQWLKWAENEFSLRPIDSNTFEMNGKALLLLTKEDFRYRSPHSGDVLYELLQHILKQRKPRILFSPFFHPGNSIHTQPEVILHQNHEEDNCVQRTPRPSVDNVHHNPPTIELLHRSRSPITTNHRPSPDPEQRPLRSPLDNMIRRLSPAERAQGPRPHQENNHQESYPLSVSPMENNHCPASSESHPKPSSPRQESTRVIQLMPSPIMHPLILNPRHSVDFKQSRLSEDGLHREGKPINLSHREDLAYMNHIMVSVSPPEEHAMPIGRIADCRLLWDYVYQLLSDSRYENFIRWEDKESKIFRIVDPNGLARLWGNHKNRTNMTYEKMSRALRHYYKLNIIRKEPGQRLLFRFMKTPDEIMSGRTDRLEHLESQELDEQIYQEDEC
# Chain of ETV1 (P50549 whole entry): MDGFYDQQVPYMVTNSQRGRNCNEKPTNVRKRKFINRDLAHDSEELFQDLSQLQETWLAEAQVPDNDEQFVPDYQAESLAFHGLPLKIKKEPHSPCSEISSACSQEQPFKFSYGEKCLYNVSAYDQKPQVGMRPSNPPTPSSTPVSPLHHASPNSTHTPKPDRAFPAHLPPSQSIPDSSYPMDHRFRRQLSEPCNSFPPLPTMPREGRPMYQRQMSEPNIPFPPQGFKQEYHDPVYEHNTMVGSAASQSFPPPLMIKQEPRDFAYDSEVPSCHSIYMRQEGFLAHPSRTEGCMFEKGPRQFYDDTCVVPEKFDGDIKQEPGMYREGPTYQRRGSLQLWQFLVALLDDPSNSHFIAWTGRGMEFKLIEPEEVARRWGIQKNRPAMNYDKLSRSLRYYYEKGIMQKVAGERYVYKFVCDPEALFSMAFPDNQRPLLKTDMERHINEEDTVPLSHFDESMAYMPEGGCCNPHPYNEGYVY
# Chain of HSF1 (Q00613 whole entry): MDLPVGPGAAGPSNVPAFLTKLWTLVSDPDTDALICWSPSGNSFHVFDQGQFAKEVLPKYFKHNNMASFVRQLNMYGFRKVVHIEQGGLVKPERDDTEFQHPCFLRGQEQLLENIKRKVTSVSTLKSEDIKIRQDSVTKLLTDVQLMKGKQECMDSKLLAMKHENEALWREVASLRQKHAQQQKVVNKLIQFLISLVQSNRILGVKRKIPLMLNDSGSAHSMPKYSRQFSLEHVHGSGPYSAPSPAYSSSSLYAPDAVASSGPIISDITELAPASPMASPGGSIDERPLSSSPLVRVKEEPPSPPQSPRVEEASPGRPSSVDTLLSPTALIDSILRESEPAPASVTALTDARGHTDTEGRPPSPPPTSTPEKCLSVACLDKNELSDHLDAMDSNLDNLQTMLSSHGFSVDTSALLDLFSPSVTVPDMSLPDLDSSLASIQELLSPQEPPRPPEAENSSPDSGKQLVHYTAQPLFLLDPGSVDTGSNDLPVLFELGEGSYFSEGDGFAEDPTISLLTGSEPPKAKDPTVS
# Chain of CRX (O43186 whole entry): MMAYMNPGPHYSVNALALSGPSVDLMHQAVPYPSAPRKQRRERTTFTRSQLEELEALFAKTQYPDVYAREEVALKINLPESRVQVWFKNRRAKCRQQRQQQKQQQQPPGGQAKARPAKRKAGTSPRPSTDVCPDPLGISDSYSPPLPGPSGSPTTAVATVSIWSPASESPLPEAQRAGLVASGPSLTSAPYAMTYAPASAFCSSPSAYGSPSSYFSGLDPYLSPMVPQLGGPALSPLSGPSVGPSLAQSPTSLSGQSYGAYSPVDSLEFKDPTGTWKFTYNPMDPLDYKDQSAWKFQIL
# Chain of ETV5 (P41161 whole entry): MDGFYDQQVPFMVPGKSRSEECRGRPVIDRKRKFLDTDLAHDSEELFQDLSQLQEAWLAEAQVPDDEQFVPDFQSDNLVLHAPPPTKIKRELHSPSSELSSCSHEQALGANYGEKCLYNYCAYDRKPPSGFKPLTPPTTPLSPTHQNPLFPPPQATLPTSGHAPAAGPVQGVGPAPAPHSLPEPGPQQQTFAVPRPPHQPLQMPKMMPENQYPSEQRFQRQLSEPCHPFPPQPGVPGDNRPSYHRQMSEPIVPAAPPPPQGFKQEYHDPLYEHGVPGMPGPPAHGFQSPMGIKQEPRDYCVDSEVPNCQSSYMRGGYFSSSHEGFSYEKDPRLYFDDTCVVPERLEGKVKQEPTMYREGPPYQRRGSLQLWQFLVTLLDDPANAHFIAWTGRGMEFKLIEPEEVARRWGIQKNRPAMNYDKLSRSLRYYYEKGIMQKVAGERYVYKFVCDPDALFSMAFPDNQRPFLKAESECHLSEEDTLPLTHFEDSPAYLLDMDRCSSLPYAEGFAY
sequence,measurement,setting,value
ATTGGG,binding signal,[1],"1.13 fold enrichment (6-mer frequency, TF over GST control)"
same,binding signal,[2],"1.26 fold enrichment (6-mer frequency, TF over GST control)"
same,binding signal,[3],"1.06 fold enrichment (6-mer frequency, TF over GST control)"
same,binding signal,[4],"1.26 fold enrichment (6-mer frequency, TF over GST control)"
same,binding signal,[5],"1.19 fold enrichment (6-mer frequency, TF over GST control)"
same,binding signal,[6],"1.18 fold enrichment (6-mer frequency, TF over GST control)"
same,binding signal,[7],"1.13 fold enrichment (6-mer frequency, TF over GST control)"
same,binding signal,[8],"1.22 fold enrichment (6-mer frequency, TF over GST control)"
same,binding signal,[9],"1.22 fold enrichment (6-mer frequency, TF over GST control)"
same,binding signal,[10],"1.2 fold enrichment (6-mer frequency, TF over GST control)"
same,binding signal,[11],"1.31 fold enrichment (6-mer frequency, TF over GST control)"
same,binding signal,[12],"1.15 fold enrichment (6-mer frequency, TF over GST control)"
same,binding signal,[13],"1.12 fold enrichment (6-mer frequency, TF over GST control)"
same,binding signal,[14],"1.19 fold enrichment (6-mer frequency, TF over GST control)"
same,binding signal,[15],"1.11 fold enrichment (6-mer frequency, TF over GST control)"
same,binding signal,[16],"1.11 fold enrichment (6-mer frequency, TF over GST control)"
same,binding signal,[17],"1.15 fold enrichment (6-mer frequency, TF over GST control)"
same,binding signal,[18],"1.16 fold enrichment (6-mer frequency, TF over GST control)"
